MmCpn inh = Inhibitors of TCP-1 ring complex (TRiC) of Methanococcus maripaludis (MmCpn): qHTS; AID 504842, 2011; Chaperonin Mm-Cpn (Methanococcus maripaludis); 0.031% of 330,000 active; purified Mm-Cpn ATPase, ADP Transcreener TR-FRET; Potency, µM (series often up to 76.9 µM), without a hit: at the top dose activity, negative = inhibition, hits mostly inhibitors; further: on the % scale 0 is the no-effect control and ±100 the full control effect; nearly all actives have a fitted effect of over 80% in size
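Reaction buffer contained 30 mM Tris pH 7.4, 100 mM KCl, 5 mM MgCl2 and 1 mM DTT. Mm-CPN (25 nM final) hydrolysed 10 uM ATP over 30 min at 37°C; ADP was read by HTRF.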
a7 integrin act = qHTS for Activators of Integrin-Mediated Alleviation for Muscular Dystrophy; alpha7betagal myoblasts, beta-gal FDG fluorescence, 48 h; Potency, µM (titrated, usually from 38.3 µM), inactives show top-dose activation, actives largely listed as activators; 0.064% of 350,000 active; AID 624291, 2012;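 further: 100% = response of the positive control SU9516; nearly all actives have a fitted effect of over 60% in size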
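Alpha7betagal+/- myoblasts (passage 13) were plated 16-24 hr, then exposed to compounds (1:260 dilution of DMSO stock) for 48 hours at 37C. After MPER lysis, β-galactosidase reporter activity was read as FDG fluorescence (ex 480/em 540) after 30 minutes.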
p53 reactivation = qHTS assay for re-activators of p53 using a Luc reporter; 0.063% of 320,000 active; H1299 p53-A138V BP100-luciferase reporter, luminescence, 24 h; Potency, µM (top dose mostly 92.2 µM), for inactives: at the highest dose activity change, positive = activation, usual class: activators; AID 504706, 2011; further: % of control where 0% means no effect; nearly all actives have a fitted effect of over 45% in size
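p53-null H1299 cells stably carrying temperature-sensitive p53-A138V and a BP100-luciferase reporter were pinned with compounds (4-point, 1:5 series) and held 24 hrs at 37 deg C. Luminescence was read 10 min after detection reagent.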
ClpP mod = qHTS Assay for Activators of ClpP. 1.9% of 340,000 active. AID 651965, 2013. purified B. subtilis ClpP, FRET peptide cleavage, 20 min. Potency, µM (series often up to 57.5 µM), for inactives: at the top dose activity change, negative = active. ATP-dependent Clp protease proteolytic subunit (Bacillus subtilis (strain 168)), P80244; active means well fitted falling curve with a large enough effect; inconclusive means small, poorly fitted or top-dose-only effect; inactive means no such curve, though single readings can be large or run the other way; further: the source files actives as falling curves though it sought activators and does not explain the sign; nearly all actives have a fitted effect of over 65% in size
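ClpP 10 microg/mL final, pH 8 Tris/KCl buffer with BSA, glycerol, Tween-20; compound pinned in; FRET-FV substrate; RT 20 min; Ex320/Em430; ΔFRET vs ADEP 5.8 microM, DMSO, no enzyme.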
USP2a block = qHTS Assay for Inhibitors of Ubiquitin-specific Protease USP2a Using CHOP2 as the Reporter; Ubiquitin carboxyl-terminal hydrolase 2 (Homo sapiens), O75604; USP2 core, Ub-CHOP2 coupled fluorogenic reporter, 485/531; Potency, µM (series often up to 38.3 µM), for inactives: at the top dose activity change, negative = inhibition, actives largely listed as inhibitors; 0.01% of 330,000 active; AID 463254, 2010;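 further: plate controls were DMSO wells for no effect and full inhibition by NEM control for full effect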
Target sequence (O75604 whole entry, looked up): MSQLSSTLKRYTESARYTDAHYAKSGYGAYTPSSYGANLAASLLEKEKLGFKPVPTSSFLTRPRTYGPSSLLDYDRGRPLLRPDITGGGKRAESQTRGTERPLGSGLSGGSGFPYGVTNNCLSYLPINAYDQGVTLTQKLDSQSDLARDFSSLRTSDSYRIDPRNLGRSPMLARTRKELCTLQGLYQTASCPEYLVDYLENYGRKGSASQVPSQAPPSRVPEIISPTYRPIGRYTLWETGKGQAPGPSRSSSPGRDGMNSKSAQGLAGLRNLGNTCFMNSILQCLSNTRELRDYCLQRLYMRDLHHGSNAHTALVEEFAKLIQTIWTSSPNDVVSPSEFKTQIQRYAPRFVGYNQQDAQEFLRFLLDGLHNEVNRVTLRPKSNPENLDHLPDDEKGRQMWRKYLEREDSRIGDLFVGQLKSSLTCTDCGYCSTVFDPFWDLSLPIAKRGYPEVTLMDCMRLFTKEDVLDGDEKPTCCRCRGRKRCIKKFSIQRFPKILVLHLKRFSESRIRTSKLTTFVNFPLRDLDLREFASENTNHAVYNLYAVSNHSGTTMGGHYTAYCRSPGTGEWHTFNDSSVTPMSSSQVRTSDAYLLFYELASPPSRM
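Deubiquitinase activity read as fluorescence (485/531 nm) after Ub-CHOP2 cleavage activates the enterokinase reporter on its substrate; USP2 core 10nM, Ub-CHOP2 and substrate 25nM each, 30min compound preincubation then 60min RT; data normalized to NEM, curves fitted.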
Eya2 phos inh = qHTS Assay for Inhibitors of the Phosphatase Activity of Eya2; AID 488837, 2010; recombinant Eya2, OMFP fluorescence dephosphorylation (OMFP is methylfluorescein phosphate); Protein phosphatase EYA2 (Homo sapiens), O00167; Potency, µM (top dose mostly 76.9 µM), for the others: top-dose activity, negative = inhibition, actives largely listed as inhibitors; 0.006% of 330,000 active; further: on the % scale 0 is the no-effect control and ±100 the full control effect
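Eya2 protein (added as 0.2 uM solution) was preincubated with compound for 10 min at ambient temperature in 50 mM HEPES pH 7.5, 50 mM NaCl, 5 uM MgCl2, 0.05% BSA, 1 mM DTT. OMFP (added at 50 uM) then reacted 10 min; fluorescence read at 485/525 nm.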
* marks the source's active call; other numbers are inactive results; ? = inconclusive; nt = not tested or not shown; ! = repeats disagree; [ ] = another dose, or the depositor's remark. This excerpt belongs to a sample that is enriched for hits. Unless noted, the call rests on the fitted dose curve; in most records, active means well fitted curve in the direction sought with a large enough effect; inconclusive means small, poorly fitted or top-dose-only effect, or another doubt; inactive means no such curve, though single readings can be large; an effect the other way counts as inactive or inconclusive. Potency means the concentration at half of the fitted maximal effect.

SMILES	MmCpn inh	a7 integrin act	p53 reactivation	ClpP mod	USP2a block	Eya2 phos inh
CC1CCCN(CCCNC(=O)c2coc3nc4ccccc4nc23)C1 (centres undefined)	0%	-14%	-1%	13µM*	2%	7%
N#Cc1c(-c2ccc3c(c2)OCO3)csc1N	0%	9%	-1%	-3%	2%	-29%
O=C(C[n+]1cccc(Br)c1)c1cc(Cl)ccc1Cl	nt	nt	nt	0%	nt	nt
Cc1nn(Cc2ccccc2)c(C)c1N	0%	0%	-5%	28µM*	2%	7%
COc1ccc(CNC(=O)c2cc3cccc4c3n2CC(C)S4)cc1 (centres undefined)	nt	nt	nt	32µM*	nt	nt
Cc1ccc(-c2cc(N)n3nc(-c4ccc(C)cc4)cc3n2)cc1	-10%	0%	6%	13µM*!	-1%	10%
COCc1cc(C)[nH]c(=O)c1C#N	-2%	2%	?	2.8µM*	1%	13%
CC(C)(C)CC(C)(C)Nc1c(-c2ccc(O)cc2)nc2cnccn12	nt	-33%	nt	22µM*	nt	nt
COc1ccc(S(=O)(=O)NC(C)C)cc1C(=O)N1CCOCC1	-5%	9%	0%	28µM*	-4%	12%
CCC(C)n1nccc1NC(=O)C(C)OC(=O)c1cc2ccccc2[nH]1 (centres undefined)	-1%	18%	-3%	28µM*	0%	4%
Cc1cccc(Cn2c(-c3cccc(Br)c3)nc3ccccc32)c1	nt	nt	nt	32µM*	nt	nt
O=C(Nc1ccc(F)c(Cl)c1)N1CCN2CCCCC2C1 (centres undefined)	nt	nt	nt	-1%	nt	nt
N#Cc1nc(-c2ccc(OCc3ccc(Cl)cc3)cc2)oc1N1CCC(C(N)=O)CC1	-13%	3%	8%	5µM*!	3%	1%[15.4 µM]
Cc1cc(C)cc(Oc2c(C(F)(F)F)oc3cc(OCC(=O)NC4CCCCC4)ccc3c2=O)c1	nt	nt	nt	-1%	nt	nt
COc1ccccc1CC(=O)NC1CC1	0%	14%	2%	0%	0%	6%
COc1ccc(-c2[nH]nc3oc(=O)cc(C)c23)cc1	nt	1%	nt	?	nt	nt
c1ccc(-c2nc(SCC3CCCCO3)n[nH]2)cc1 (centres undefined)	nt	nt	nt	-10%	nt	nt
N/C(=C\c1ccccc1)c1ccncc1	nt	nt	nt	-3%	nt	nt
CN(C)CCCNc1cc(C(C)(C)C)nc2c(-c3ccc(Cl)cc3)cnn12	0%	-82%	-2%	nt	0%	3%
CCOC(=O)c1nc2cc3n(c(C)c-2c1C)C(C)C(C)=C3C (centres undefined)	-3%	-31%	-8%	58%	1%	7%
CCOC(=O)c1[nH]cnc1C(=O)Nc1cccc(N)n1	-1%	-18%	9%	14µM*	-3%	-14%
CCNc1nnc(-c2ccncc2)s1	-1%	10%	7%	-15%	3%	12%
COC(=O)c1ccc2c(=O)n(CCCCCC(=O)NCc3ccccn3)c(=O)[nH]c2c1	1%	0%	0%	32µM*	1%	-8%
COc1cccc(/C=C/c2nc3ccccc3nc2/C=C/c2cccc(OC)c2OC)c1OC	nt	nt	nt	-2%	nt	nt
Cc1cccn2c(=O)c3cc(C(=O)NCCN4CCOCC4)c(=N)n(CCCN4CCOCC4)c3nc12	2%	-8%	-3%	nt	-1%	?
SMILES	MmCpn inh	a7 integrin act	p53 reactivation	ClpP mod	USP2a block	Eya2 phos inh
Cc1ccn(C(=O)c2cc3c(C)nn(-c4ccccc4)c3s2)n1	-14%	-6%	4%	3.5µM*	1%	-1%
CCN(C(=O)COC(=O)CCCN1C(=O)c2cccc3cccc(c23)C1=O)C1CCS(=O)(=O)C1 (centres undefined)	1%	17%	-5%	28µM*	4%	-7%
CCSc1nc2c(c(=O)[nH]1)C(c1ccc(C)cc1)C1=C(CCCC1=O)N2 (centres undefined)	0%	6%	4%	nt	0%	5%
CN1c2ccccc2C(C)(C)C12C=Nc1c(cc(N3CCOCC3)c3ccccc13)O2 (centres undefined)	0%	-19%	-10%	28µM*	-1%	-2%
O=C(O)C(=O)/C(=C\c1cccc2ccccc12)c1ccc2ccccc2n1	1%	0%	4%	16µM*	3%	-2%
Cc1ccc(-c2cc(N)n(-c3ccc(C)cc3)n2)cc1	-1%	30%	?	-1%	0%	6%
O=S(=O)(Nc1ccccc1)c1ccc(-c2csnn2)cc1	1%	8%	-4%	nt	1%	-2%
Cc1ccc(-c2nnc(SCCC(=O)Nc3ccccc3)n2C)cc1	nt	nt	nt	2%	nt	nt
O=C(NCCc1nc2ccccc2n1CCCOc1ccccc1)C1CCCCC1	nt	nt	nt	0%	nt	nt
CCC(Cc1ccccc1)NC(=O)Cn1ncc2c3ccccc3n(Cc3ccccc3)c2c1=O (centres undefined)	nt	nt	nt	5%	nt	nt
COc1cccc(-c2nnc(Nc3nc4c(F)cccc4s3)o2)c1	-4%	-43%	?	28µM*	-6%	-6%
Cc1nn2c(c1-c1ccccc1)NC1=C(C(=O)CCC1)C2c1ccccc1 (centres undefined)	-3%	-23%[7.66 µM]	-2%	8.9µM*	0%	6%
CCCCNC(=O)c1cccc2c(=O)c(C)c(-c3ccccc3)oc12	-20%	11%	-4%	28µM*	0%	-7%
COc1ccccc1OCC(=O)N/N=C1/C=C(C)CC1	-5%	10µM*	3%	-2%	2%	12%
O=S(=O)(c1ccccc1)n1ccc(-c2cnc(-c3ccccc3)s2)n1	1%	-50%	18%	14µM*	0%	-7%
Cc1ccc(-c2nc3cnccn3c2Nc2ccc(C(C)C)cc2)o1	nt	nt	nt	-9%	nt	nt
CCOC(=O)C1(C)C=C(Nc2ccc(NC(C)=O)cc2)C(=O)N1c1ccc(NC(C)=O)cc1 (centres undefined)	1%	9%	-5%	25µM*	-1%	12%
Clc1ccc(CSc2nc(NCCc3ccccc3)c3ccccc3n2)cc1	nt	nt	nt	-1%	nt	nt
COc1ccc(-c2nc(CSCC(=O)NCCc3ccccc3)c(C)o2)cc1	nt	nt	nt	32µM*	nt	nt
COc1cc2c(cc1OC)C(c1cc3cc(OC)c(OC)cc3[nH]c1=O)N(C(=O)C1CC1)CC2 (centres undefined)	2%	-7%	1%	28µM*	2%	2%

Compound activity from PubChem.
